Screening data as filed in PubChem.
Marburg entry inh: qHTS for inhibitors of binding or entry into cells for Marburg Virus. Marburg virus pseudotyped entry inhibition, cell reporter. Potency, µM (doses to about 37.8 µM), hits mostly inhibitors. hit rate 1.8% among 300,000; calls by dose curve; tested in HEK293 cells
Lassa entry inh: qHTS for Inhibitors of binding or entry into cells for Lassa Virus | Lassa virus pseudotype entry inhibition, cell reporter | Potency, µM (series often up to 37.9 µM), most hits filed as inhibitors | hit rate 1.2% among 300,000; calls by dose curve; tested in HEK293 cells; further: nearly all actives have a fitted effect of over 50% in size
Shiga toxin inh: A qHTS for Small Molecule Inhibitors of Shiga Toxin | inhibition, % at 38.7 µM | AID 2315, 2010 | Vero cells, Shiga toxin protein synthesis inhibition reporter | hit rate 9.2% among 290,000; in the data active means inhibition mostly above about 28%, no sharp cut-off; inactive means mostly below about 43%
FMDV inh: High Throughput Screening for Foot and Mouth Disease Virus Antivirals; FMDV antiviral cell-based qHTS; Potency, µM (series often up to 57.9 µM), most hits filed as inhibitors; hit rate 1.2% among 410,000; AID 1159524, 2015; calls by dose curve; tested in HEK293T cells; further: read-out not given here; nearly all actives have a fitted effect of over 45% in size
CHX counter: Cycloheximide Counterscreen for Small Molecule Inhibitors of Shiga Toxin; hit rate 12% among 300,000; max response, %; cell reporter, cycloheximide protein synthesis inhibition counterscreen; in the data active means max response mostly above about 13%, no sharp cut-off; inactive means mostly below about 14%; further: read at 38.3 µM for the half of the compounds with a filed dose
HCV inhibitor: qHTS Assay for Inhibitors of Hepatitis C Virus (HCV). Huh7.5.1 HCVcc-Cre infection, luciferase reporter, 44 h. Potency, µM (top dose mostly 41.8 µM), most hits filed as inhibitors. hit rate 3.4% among 340,000; active means well fitted inhibition curve with a large enough effect; inconclusive means small, poorly fitted or top-dose-only effect, or another doubt; inactive means no such curve, though single readings can be large or run the other way
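Luciferase read-out (15 sec integration) after a 15 min room-temperature substrate step quantifies HCVcc-Cre infection. Cells, 1,000 per well, had compound added 4 h post-plating, then virus at ~0.5 moi, and were cultured 44 h.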
Hits are given with their value; . = inactive; ? = inconclusive; / = not tested or not shown; ! = not confirmed by another sample. Shown are actives, neighbours in structure and some others; about 13% of the full set was active somewhere.

SMILES	Marburg entry inh	Lassa entry inh	Shiga toxin inh	FMDV inh	CHX counter	HCV inhibitor
O=C1C=C(c2ccccc2)C[C@H](c2cccs2)[C@H]1n1nnc([N+](=O)[O-])n1	2µM	?	.	.	.	?
CCCSc1ccc([C@@H]2[C@@H]3C(=O)N(CC)C(=O)[C@@H]3[C@]3(C(=O)OC)CCCCN23)cc1	/	/	/	?	/	.
Cc1ccc(-c2noc(CCC(=O)NCCN3CCOCC3)n2)cc1	?	.	.	.	.	.
O=C(Nc1cccc([N+](=O)[O-])c1)c1ccccc1	/	/	.	.	18	?
Cc1ccc(C(=O)O/N=C(\N)Cc2cccs2)c(Cl)c1	/	/	85	.	82	?
O=[N+]([O-])c1ccc(S(=O)(=O)NCCN2CCOCC2)cc1	.	.	51	.	.	.
CC1CCN(S(=O)(=O)N2CCC(C(=O)NCc3cccnc3)CC2)CC1	/	/	.	.	.	.
C(=NN1CCCCCC1)c1ccc2ccccc2n1	2.51µM	?	/	100µM	/	.
CCN1CCN(CC(=O)N2N=CCC2c2ccccc2)CC1 (centres undefined)	.	.	.	.	.	.
Cc1ccc(N(C)S(=O)(=O)c2ccc(-c3ccc(=O)[nH]n3)s2)cc1C	/	/	.	.	.	.
COc1ccc(/C(C)=N/NC(=O)c2ccccc2OCc2ccccc2)c(OC)c1	?	.	165	.	33	.
CCOP(=O)(OCC)c1nc(-c2cccc3ccccc23)oc1N1CCCCC1	/	/	.	.	.	?
CC(C)OC(=O)c1c2c(n3ccccc13)C(=O)c1ccccc1C2=O	.	.	.	?	.	?
Cc1ccc2c(cnn2C(=O)CCCC(=O)NCc2ccc(F)cc2)c1	/	/	25.7	.	11.5	.
Cc1cccc(-c2cnn(-c3ccccc3)c2N)c1	/	/	101	.	44	.
O=C(COc1ccc(Cl)cc1Cl)c1ccc[nH]1	/	/	57	.	31	.
COC(=O)CNC(=O)C1Cc2ccccc2CN1S(=O)(=O)c1cccs1 (centres undefined)	.	.	.	.	.	.
C/C(CCc1ccc2c(c1)OCO2)=N\NC(=O)c1ccc(C)cc1C	.	?	77	.	39	.
CC(=O)c1ccc(NC(=O)CCOc2ccccc2)cc1	/	.	/	.	/	/
O=S(=O)(c1ccc2nc(Nc3ccccc3)ccc2c1)N1CCCCC1	?	.	.	.	13.9	.
CCOC(=O)c1csc(-n2nc(C)cc2C(F)(F)F)n1	.	?	.	.	33.0	.
COC(=O)c1ccc(CNC(=O)c2ccc(S(=O)(=O)N(C)c3ccccc3OC)cc2)cc1	/	/	/	.	/	8.9µM
Cc1cc(NC(=O)c2c(F)c(F)c(F)c(F)c2F)no1	?	.	.	.	.	?
O=C(Nc1ccc(Br)cc1)c1cnccn1	.	.	.	/	32	.
CC(C)(C)C1CCc2sc(-c3nnc(CCl)o3)cc2C1 (centres undefined)	/	/	72	.	32	.
SMILES	Marburg entry inh	Lassa entry inh	Shiga toxin inh	FMDV inh	CHX counter	HCV inhibitor
Cc1nn(-c2ccccn2)c2c1-c1nc(N3CCOCC3)ncc1CC2	.	.	.	.	.	.
CC1=CC2=NC(=O)/C(=C\c3cccn3CCOc3cc(C)cc(C)c3)C(=N)N2O1	.	.	.	.	.	?
COc1ccc(-c2nc3ccccc3s2)cc1NC(=O)c1ccccc1F	.	.	/	.	/	/
NC(=O)CN1C(=O)NC(c2ccccc2)(c2ccccc2)C1=O	.	.	.	.	.	.
Cc1cc(OCC(=O)OCC(=O)NC2CCCCC2C)ccc1Cl (centres undefined)	/	/	/	.	/	?
O=C(C1CCCN(c2ncnc3c2nc2n3CCCCC2)C1)N1CCN(c2ccc(Cl)cc2)CC1 (centres undefined)	?	?	.	?	.	?
O=C(Cc1ccccc1)N/N=C/c1ccc2cccc(O)c2n1	.	?	.	.	32	?
COc1ccc(OC)c(-c2nnc3n2N=C(c2ccc(OC)c(OCC4CC4)c2)CS3)c1	/	/	/	32µM	/	/
CNC(=O)/C(=N\O)c1ccccc1	.	/	45	/	.	/
CSc1c(C#N)c(N)nc2sc(C(=O)c3ccccc3)c(N)c12	.	.	.	.	.	.
